Reference: PubChem BioAssay AID1159580 (chemical genetic matrix, 2015)
Several values for one entry are separate records, joined by “and”; a condition that tells them apart may be missing. Equal entries are not always repeated. In all, about 5,500 compounds went through this assay and about 2,000 (36%) were called active. Not shown: some 18% with an inconclusive outcome. Rule as the data show it: active = normalized growth mostly below about 0.91 (no sharp cut-off); inconclusive = no clear call, values can overlap the other calls; inactive = mostly above about 0.92. Some of the results follow.

Assay: chemical genetic growth profiling, strain panel (AID 1159580);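 also: tested at 20 µM; growth read once vehicle control cultures reached saturation at 30 °C; 1 = growth at the plate median or of vehicle wells; lower values mean less growth of the strain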
Details: growth OD
[1] = S. cerevisiae deletion strains, locus YAL013W, strain DEP1, hits give low values
[2] = S. cerevisiae deletion strains, locus YBR229C, strain ROT2, hits give low values
[3] = S. cerevisiae deletion strains, locus YDL101C, strain DUN1, hits give low values
[4] = S. cerevisiae deletion strains, locus YDL134C, strain PPH21, hits give low values
[5] = S. cerevisiae deletion strains, locus YDR150W, strain NUM1, hits give low values
[6] = S. cerevisiae deletion strains, locus YEL061C, strain CIN8, hits give low values
[7] = S. cerevisiae deletion strains, locus YGR078C, strain PAC10, hits give low values
[8] = S. cerevisiae deletion strains, locus YHR030C, strain SLT2, hits give low values
[9] = S. cerevisiae deletion strains, locus YHR087W, strain rtc3, hits give low values
[10] = S. cerevisiae deletion strains, locus YJR043C, strain POL32, hits give low values
[11] = S. cerevisiae deletion strains, locus YJR075W, strain HOC1, hits give low values
[12] = S. cerevisiae deletion strains, locus YLR039C, strain RIC1, hits give low values
[13] = S. cerevisiae deletion strains, locus YLR058C, strain SHM2 (second series), hits give low values
[14] = S. cerevisiae deletion strains, locus YLR085C, strain ARP6, hits give low values
[15] = S. cerevisiae deletion strains, locus YLR262C, strain YPT6, hits give low values
[16] = S. cerevisiae deletion strains, locus YML094W, strain GIM5, hits give low values
[17] = S. cerevisiae deletion strains, locus YMR219W, strain ESC1, hits give low values
[18] = S. cerevisiae deletion strains, locus YMR263W, strain SAP30, hits give low values
[19] = S. cerevisiae deletion strains, locus YNL153C, strain GIM3, hits give low values
[20] = S. cerevisiae deletion strains, locus YNL298W, strain CLA4 (second series), hits give low values
[21] = S. cerevisiae deletion strains, locus YNL322C, strain KRE1, hits give low values
[22] = S. cerevisiae deletion strains, locus YNR030W, strain Alg12, hits give low values
[23] = S. cerevisiae deletion strains, locus YPL055C, strain LGE1, hits give low values
[24] = S. cerevisiae deletion strains, locus YPL241C, strain CIN2, hits give low values
[25] = S. cerevisiae deletion strains, locus YPR135W, strain CTF4, hits give low values

Measured: normalized growth

COc1cc(OC)cc(N2C(=O)C=CC2=O)c1
active: [1] 0.0543 | [2] 0.0573 | [3] 0.0709 | [4] 0.0477 | [5] 0.05 | [6] 0.0533 | S. cerevisiae deletion strains, locus YGR052W, strain FMP48, hits give low values 0.129 | [7] 0.802 | [8] 0.0734 and 0.115 | S. cerevisiae deletion strains, locus YHR079C, strain IRE1, hits give low values 0.231 | S. cerevisiae deletion strains, locus YHR082C, strain KSP1, hits give low values 0.112 | [9] 0.0623 | S. cerevisiae deletion strains, locus YJL095W, strain BCK1, hits give low values 0.127 | [10] 0.0486 | S. cerevisiae deletion strains, locus YJR066W, strain TOR1, hits give low values 0.113 | [11] 0.0671 | S. cerevisiae deletion strains, locus YKL171W, strain NNK1, hits give low values 0.0984 | S. cerevisiae deletion strains, locus YKL203C, strain TOR2, hits give low values 0.107 | [12] 0.0602 | [13] 0.0529 | [14] 0.0621 | S. cerevisiae deletion strains, locus YLR113W, strain HOG1, hits give low values 0.184 | [15] 0.0582 | [16] 0.0622 | [17] 0.0491 | [18] 0.0514 | [19] 0.0557 | S. cerevisiae deletion strains, locus YNL183C, strain NPR1, hits give low values 0.131 | S. cerevisiae deletion strains, locus YNL207W, strain RIO2, hits give low values 0.0908 | [20] 0.0613 | [21] 0.0499 | [22] 0.0629 | S. cerevisiae deletion strains, locus YOR119C, strain RIO1, hits give low values 0.121 | S. cerevisiae deletion strains, locus YOR231W, strain MKK1, hits give low values 0.185 | [23] 0.07 | [24] 0.0792 | S. cerevisiae deletion strains, locus YPL256C, strain CLN2, hits give low values 0.146 | [25] 0.18

CCC(=O)Nc1cc(OC)cc(OC)c1
inactive: [1] 1 | [2] 1.01 | [3] 1.01 | [4] 1 | [5] 0.908 | [6] 1 | [7] 1.01 | [8] 1.01 | [9] 1 | [10] 0.963 | [11] 0.98 | [12] 1.04 | [13] 1.01 | [14] 0.973 | [15] 1.02 | [16] 1.03 | [17] 0.999 | [18] 0.987 | [19] 0.997 | [20] 1.01 | [21] 1.01 | [22] 1.01 | S. cerevisiae deletion strains, locus YOL006C, strain TOP1, hits give low values 0.998 | [23] 1.13 | [24] 1.03 | [25] 1.06 | S. cerevisiae strains, strain wild type, hits give low values 1.02
